Compound activity: PubChem, National Center for Advancing Translational Sciences (NCATS)
Sampled rows, rich in hits. Any-hit rate of the full collection: about 7.8%.
HCV inhibitor – qHTS Assay for Inhibitors of Hepatitis C Virus (HCV). Huh7.5.1 HCVcc-Cre infection, luciferase reporter, 44 h. Potency, µM (top dose mostly 41.8 µM), usual class: inhibitors. actives 3.4% (n = 340,000). AID 651820, 2012; active = well fitted inhibition curve with a large enough effect; inconclusive = small, poorly fitted or top-dose-only effect, or another doubt; inactive = no such curve, though single readings can be large or run the other way
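Infectious HCVcc-Cre (~0.5 moi) was added to cells just after compound, with cells seeded 4 h earlier at 1,000 per well. Luciferase activity after 44 h culture reported infection; substrate was incubated 15 min at room temperature before reading.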
Marburg entry inh – qHTS for inhibitors of binding or entry into cells for Marburg Virus; Marburg virus pseudotyped entry inhibition, cell reporter; Potency, µM (top dose mostly 37.8 µM), actives largely listed as inhibitors; actives 1.8% (n = 300,000); AID 540276, 2011; calls by dose curve; tested in HEK293 cells
HCMV antiviral – qHTS Assay for inhibitors of the human cytomegalovirus (HCMV); HFF cells, HCMV-luciferase reporter, 72 h; hits give low values; activity change, negative = inhibition, % at 57.5 µM; actives 4.5% (n = 410,000); AID 1259415, 2018; in the data active = activity change below about -60%; inconclusive = no clear call, values can overlap the other calls; inactive = above about -39%
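HFF cells seeded 16 h at 37C, treated with compounds, infected with luciferase-reporter HCMV at MOI 1 PFU/cell; luciferase read at 72 h post infection, normalized to buffer-only and Salinomycin controls.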
Vaccinia mCherry – qHTS for Stage-Specific Inhibitors of Vaccinia Orthopoxvirus: mCherry Reporter Primary qHTS | Potency, µM (titrated, usually from 36.5 µM), hits mostly inhibitors | actives 0.63% (n = 310,000) | Vaccinia virus mCherry reporter infection, fluorescence | AID 720579, 2013; calls by dose curve; tested in A549 cells; note: nearly all actives have a fitted effect of over 35% in size
Lassa entry inh – qHTS for Inhibitors of binding or entry into cells for Lassa Virus | Lassa virus pseudotype entry inhibition, cell reporter | Potency, µM (series often up to 37.9 µM), actives largely listed as inhibitors | actives 1.2% (n = 300,000); calls by dose curve; tested in HEK293 cells; note: nearly all actives have a fitted effect of over 50% in size
Vaccinia Venus – qHTS for Stage-Specific Inhibitors of Vaccinia Orthopoxvirus: Venus Reporter Primary qHTS | actives 0.46% (n = 330,000) | Potency, µM (highest dose often 36.5 µM), actives largely listed as inhibitors | Vaccinia virus Venus reporter expression, fluorescence; calls by dose curve; tested in A549 cells; note: nearly all actives have a fitted effect of over 30% in size
Of the large screens only hits and unclear results are named; the others gave an inactive call.

CCc1ccc(NC(=O)Cn2c(=O)c3cccn3c3ccccc32)cc1	Vaccinia mCherry inconclusive, Vaccinia Venus inconclusive (no result: Marburg entry inh)
CCC(C)NC(=O)c1ccccc1NC(=O)C1CCN(S(=O)(=O)Cc2ccccc2)CC1 (stereo not given)	none (no result: HCV inhibitor)
COc1ccc(N2CCN(C(=O)COC(=O)CNC(=O)c3ccc(Cl)cc3Cl)CC2)cc1	none
COc1cc(N(C)C)ccc1C=c1c2ccccc2n2c1cc(-c1ccccc1)[n+]2C	HCV inhibitor 10µM, Marburg entry inh inconclusive, HCMV antiviral -99.0, Lassa entry inh inconclusive
Cc1ccc(NC(=O)Nc2c[nH]c(=O)[nH]c2=O)c(Cl)c1	none (no result: HCV inhibitor, Marburg entry inh)
CCC(=O)c1c(NC)cc(C)oc1=O	none
Cc1oc2cc3oc(=O)c(CCC(=O)NCCc4ccccc4F)c(C)c3cc2c1C	none (no result: HCV inhibitor)
COc1cccc(OCC(=O)Nc2ccc(OC)c(OC)c2)c1	HCV inhibitor 0.631µM
Oc1[nH]c2ccccc2c1N=Nc1c(F)c(F)c(Cl)c(F)c1F	HCMV antiviral -96.7 (no result: Marburg entry inh, Vaccinia mCherry, Lassa entry inh, Vaccinia Venus)
Clc1ccccc1C1=Nn2c(nnc2-c2ccncc2)SC1	HCMV antiviral -76.1
CCCCCn1ccc(=O)c2c(C(F)(F)F)nccc21	HCV inhibitor 11µM, Marburg entry inh inconclusive, HCMV antiviral -66, Lassa entry inh inconclusive (no result: Vaccinia mCherry, Vaccinia Venus)
N#Cc1c(Cl)nsc1NC(=O)c1ccccc1	HCV inhibitor 14.1µM, HCMV antiviral -99.9 (no result: Marburg entry inh, Vaccinia mCherry, Lassa entry inh, Vaccinia Venus)
N/C(=N\OC(=O)c1ccc(Cl)cc1Cl)c1ccccn1	Marburg entry inh 3.66µM, HCMV antiviral -61.3, Lassa entry inh 5.17µM (no result: Vaccinia mCherry, Vaccinia Venus)
CN1CCC(N(C)c2nc(-c3ccc([N+](=O)[O-])cc3)nc3ccccc23)CC1	HCV inhibitor 4.47µM, Marburg entry inh 11.2µM, Vaccinia mCherry inconclusive, Lassa entry inh inconclusive, Vaccinia Venus 10µM
Cc1ccc(C(=O)/C=C/C(=O)O)cc1	none (no result: Marburg entry inh, Lassa entry inh)
CN(C)c1ccc(/C=N/N=C/c2ccccc2O)cc1	Marburg entry inh 5.6µM, Lassa entry inh inconclusive
CCOCCCNC(=S)N1CCCN(c2nc3cc(C)ccc3cc2C#N)CC1	none
CCOc1ccc(CNS(=O)(=O)c2cc3c(cc2C)NC(=O)CO3)cc1	none (no result: HCV inhibitor, Marburg entry inh)
COc1cc(OC)c(NC(=O)CCCn2nc(C)c3sc4ccccc4c3c2=O)cc1Cl	Marburg entry inh 3.2µM, Lassa entry inh inconclusive (no result: HCV inhibitor)
CCCC(=O)N1CCN(c2nc3ccc(Cl)cc3s2)CC1	HCV inhibitor 11.2µM (no result: Marburg entry inh, Vaccinia mCherry, Lassa entry inh, Vaccinia Venus)
O=C1COc2cc(S(=O)(=O)CCC(=O)N3CCN(c4ccccc4)CC3)c(Cl)cc2N1	none (no result: HCV inhibitor, Marburg entry inh)
CC1CC(N(C(=O)c2ccco2)c2ccccc2)c2ccccc2N1C(=O)c1ccco1 (stereo not given)	Marburg entry inh inconclusive (no result: Vaccinia mCherry, Vaccinia Venus)
O=C(Nc1cc(Cl)ccc1N1CCOCC1)c1ccc(N2CCCCC2)c([N+](=O)[O-])c1	HCV inhibitor inconclusive
Oc1ccc(N=Nc2c(O)ccc3ccccc23)cc1	HCV inhibitor 14µM, Marburg entry inh inconclusive, Vaccinia mCherry inconclusive, Lassa entry inh inconclusive
CCOc1ccc(NC(=O)CN2C(=O)C(C)SC(C)C2=O)cc1 (stereo not given)	HCMV antiviral -65
COc1cc(CCC(=O)Nc2ccc(S(=O)(=O)N3CCCC3)cc2)cc(OC)c1OC	HCV inhibitor inconclusive (no result: Marburg entry inh, Vaccinia mCherry, Lassa entry inh, Vaccinia Venus)
COc1cc(/C=C/c2ccc3cccc([N+](=O)[O-])c3n2)ccc1OCC#N	HCV inhibitor 4.47µM, Marburg entry inh inconclusive, HCMV antiviral -93.4, Vaccinia mCherry inconclusive, Lassa entry inh inconclusive
CCCCC1(COC(=O)CCC(=O)O)C(=O)N(c2ccccc2)N(c2ccccc2)C1=O	none (no result: Marburg entry inh, Lassa entry inh)
